Rows were chosen to be rich in hits. Some 3.2% of all compounds tested hit in one or more screens of this group.
rCAG binder: binders of r(CAG) RNA repeats, primary screen, biochemical, fluorescence; inhibition, % at 3 µM; r(CAG) RNA repeat, TO-PRO-1 dye displacement fluorescence; actives 1.3% (n = 370,000);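 active = inhibition above the plate cutoff, the mean of all test compounds on that plate plus 3 SD, cut at about 35% in these data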;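 note: 0% = DMSO alone and 100% = 100 µM mitoxantrone as full dye displacement; higher means more dye released from RNA so lower well fluorescence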
PG9 binder: binders of HIV-1 gp120 antibody PG9, primary screen, biochemical, TR-FRET | inhibition, % at 6.7 µM | TR-FRET gp120-PG9 antibody binding | HIV-1 gp120 / PG9 antibody interaction | AID 624416, 2012 | actives 0.43% (n = 360,000); in the data active = inhibition above about 8.5%
bovine MsrA act: bovine MsrA enzyme activators, primary screen, biochemical, absorbance, HTS | actives 0.3% (n = 360,000) | Methionine sulfoxide reductase A (Bos taurus) | activation, % at 10.6 µM | purified bovine MsrA, absorbance read-out; in the data active = activation above about 7.5%;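 note: 0% = vehicle and 100% = reference activator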
MsrA inhibitor: bovine MsrA enzyme inhibitors, primary screen, biochemical, absorbance, HTS | inhibition, % at 15.5 µM | Methionine sulfoxide reductase A (Bos taurus) | actives 0.75% (n = 360,000) | AID 651718, 2012 | purified bovine MsrA, absorbance read-out; in the data active = inhibition above about 4.5%;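 note: 0% = vehicle wells with enzyme and 100% = reference inhibitor wells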
sPLA2-III inh: human group III sPLA2 inhibitors, primary screen, biochemical, QFRET, BODIPY PC-A2 liposome substrate; actives 0.56% (n = 370,000); Group 3 secretory phospholipase A2 (Homo sapiens), Q9NZ20; inhibition, % at 12.2 µM; QFRET BODIPY PC-A2 liposome hydrolysis, fluorescence;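 active = inhibition above mean plus 3 SD of compounds lying within the high and low control bounds, cut at about 19% in these data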;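 note: 0% = median of test compound wells and 100% = no enzyme DMSO wells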
Target sequence (Q9NZ20 whole entry, looked up): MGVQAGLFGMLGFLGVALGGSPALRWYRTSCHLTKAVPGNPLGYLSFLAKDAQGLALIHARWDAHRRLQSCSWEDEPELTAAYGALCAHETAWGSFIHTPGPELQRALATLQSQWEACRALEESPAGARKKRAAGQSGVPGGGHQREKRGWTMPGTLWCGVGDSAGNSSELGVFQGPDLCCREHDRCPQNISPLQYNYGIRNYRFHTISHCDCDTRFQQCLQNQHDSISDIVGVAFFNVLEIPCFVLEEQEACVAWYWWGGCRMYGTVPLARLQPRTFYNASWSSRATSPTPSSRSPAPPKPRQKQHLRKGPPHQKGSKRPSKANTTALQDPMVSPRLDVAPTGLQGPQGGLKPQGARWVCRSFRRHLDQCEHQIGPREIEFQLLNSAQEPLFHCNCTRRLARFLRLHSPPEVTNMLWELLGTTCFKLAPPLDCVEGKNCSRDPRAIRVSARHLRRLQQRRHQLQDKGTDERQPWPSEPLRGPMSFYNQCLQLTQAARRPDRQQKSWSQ
An asterisk follows results filed as active.

How did Cc1cccc(CSC(Nc2ccc(F)cc2)=C(C#N)C#N)c1 do in these assays?
rCAG binder: 40*; PG9 binder: -1; bovine MsrA act: -3; MsrA inhibitor: -1; sPLA2-III inh: -52

What do the screens show for `O=S(=O)(/N=C(/Nc1ccccc1F)c1ccccc1)c1ccccc1`?
rCAG binder: -4; PG9 binder: -2; bovine MsrA act: -7; MsrA inhibitor: 0; sPLA2-III inh: -10

What do the screens show for `Nc1[nH]c(C(=O)c2ccccc2)c(-c2ccc(Cl)cc2Cl)c1C(=O)NCCC1=CCCCC1`?
sPLA2-III inh: 15

How did O=C(Nc1cc(S(=O)(=O)N2CCOCC2)ccc1N1CCCCC1)c1ccccc1Br do in these assays?
rCAG binder: 6; PG9 binder: -1; bovine MsrA act: -4; MsrA inhibitor: 0; sPLA2-III inh: -9

What do the screens show for `COc1ccc(Cl)cc1NC(=O)CSc1nc2sccc2c(=O)[nH]1`?
rCAG binder: 45*; PG9 binder: -2; bovine MsrA act: -4; MsrA inhibitor: 1; sPLA2-III inh: -13

How did O=C1c2ccccc2-c2nc3ccccc3nc21 do in these assays?
rCAG binder: 4; PG9 binder: -1; bovine MsrA act: 4; MsrA inhibitor: 0; sPLA2-III inh: 6

Results for O=C1OCCN1C(=O)[C@H]1[C@H](c2ccc([N+](=O)[O-])cc2)C(c2ccc(F)cc2)=NN1c1ccc(Br)cc1 ?
rCAG binder: 15; PG9 binder: -1; bovine MsrA act: -12; MsrA inhibitor: 4.7*; sPLA2-III inh: 2

How did COc1ccc(-c2cccc(NS(=O)(=O)c3cc([N+](=O)[O-])c(C)c([N+](=O)[O-])c3)c2)nn1 do in these assays?
rCAG binder: 57*; PG9 binder: -1; bovine MsrA act: 0; MsrA inhibitor: -1; sPLA2-III inh: -37

What do the screens show for `COc1ccc(OCC(=O)Nc2ccc(S(=O)(=O)Nc3cc(C)on3)cc2)cc1`?
rCAG binder: 20; PG9 binder: -1; bovine MsrA act: -1; MsrA inhibitor: -1; sPLA2-III inh: -5

What do the screens show for `COc1cc(C(=O)Nc2nc3ccccc3s2)ccc1OCc1c(C)noc1C`?
rCAG binder: -9; PG9 binder: 11*; bovine MsrA act: -11; MsrA inhibitor: 1; sPLA2-III inh: 1

What do the screens show for `Cc1ccc(S(=O)(=O)C2CCN(c3nc(-c4cccs4)nc4ccccc34)CC2)cc1`?
sPLA2-III inh: -2

What do the screens show for `C=CCn1c(SCC(=O)Nc2ccccc2-c2ccccc2)nnc1-c1ccccc1`?
rCAG binder: 2; sPLA2-III inh: -3

Results for Cc1ccc2cc3cc(C(=O)NCCCN4CCCC4=O)oc3nc2c1 ?
rCAG binder: -4; PG9 binder: 0; bovine MsrA act: -5; MsrA inhibitor: 4.6*; sPLA2-III inh: -3

What do the screens show for `O=[N+]([O-])c1ccc(O)c(C=NN2CCCCC2)c1`?
rCAG binder: 2; PG9 binder: 1; bovine MsrA act: -1; MsrA inhibitor: 0; sPLA2-III inh: -5

How did COc1ccccc1NC(=O)OC1CC2CC1[C@H]1CCCCN1[C@H]2C (some centres undefined) do in these assays?
rCAG binder: 9; sPLA2-III inh: 6

How did CCOC(=O)CCCCC(=O)c1[nH]c(=O)[nH]c1CSCCO do in these assays?
rCAG binder: -2; PG9 binder: -1; bovine MsrA act: 6; MsrA inhibitor: -1; sPLA2-III inh: 2

Results for CC1=C(C#N)c2nc(N)c(C#N)c(C)c2/C1=C\c1ccc(OCC(=O)O)c(Cl)c1 ?
rCAG binder: 47*; PG9 binder: -4; bovine MsrA act: -6; MsrA inhibitor: 2; sPLA2-III inh: -18

How did C/C(=N/NC(=O)c1sc(NS(=O)(=O)c2ccc(C)cc2)nc1C)c1sc(N)nc1C do in these assays?
rCAG binder: 48*; PG9 binder: 0; bovine MsrA act: -7; MsrA inhibitor: 2; sPLA2-III inh: -11

What do the screens show for `Cc1cc2nc(-c3ccccc3)c(Cc3cccc(Cl)c3)n2c(C)c1Br`?
rCAG binder: 52*; PG9 binder: 0; bovine MsrA act: -6; MsrA inhibitor: 1; sPLA2-III inh: -18

What do the screens show for `O=C(CSc1nnc(SCc2cccc3ccccc23)s1)Nc1ccc(Oc2ccccc2)cc1`?
rCAG binder: 12; sPLA2-III inh: -1

How did Cc1ccc([C@H]2N[C@]3(CCCN(Cc4ccc(F)cc4)C3=O)[C@H]3C(=O)N(C)C(=O)[C@@H]23)cc1 do in these assays?
rCAG binder: -1; PG9 binder: 0; bovine MsrA act: -5; MsrA inhibitor: 1; sPLA2-III inh: 0
